Experimental data: PubChem BioAssay (NCATS)
Records with an inconclusive call do not appear. Values without a mark were called inactive. Activity calls are given as the source filed them. Calls follow the shape of the dose curve; as a rule, active = well fitted inhibition curve with a large enough effect; inconclusive = small, poorly fitted or top-dose-only effect; inactive = flat fitted curve, though single readings scatter. Where a SMILES comes first, the peptide text is derived from it. Bridges are numbered along the chain shown (N, C = ends). [ ]: non-standard residue; d: D form. The star is where a group is joined. X2 = CC[C@H](C)CCCCC(=O)*; Dab = NCC[C@H](N)C(=O)O

Assay: P-glycoprotein substrates identified in KB-8-5-11 adenocarcinoma cell line, qHTS therapeutic library screen (AID 1346987); also: nearly all actives have a fitted effect of over 65% in size
Conditions: KB-8-5-11 (P-gp overexpressing) viability, CellTiter-Glo, 72 h; series mostly up to 44.5 µM; activity change, negative = cytotoxicity: at the top concentration
Method in brief: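 Compounds are pinned in dose-response onto KB-8-5-11 cells (500 cells/well, colchicine-free medium) and left 72 h at 37 degree C. CellTiter-Glo luminescence then yields AC50 values.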
% is scaled to controls: 0 for no effect and ±100 for the full control effect; potency is read from the fitted curve at half-maximal effect.

Compound | activity change, negative = cytotoxicity | Potency
c1cnc2cc3c(cc2n1)[C@@H]1CNC[C@H]3C1 | 0.729% | –
CC1(C)SCCN(S(=O)(=O)c2ccc(Oc3ccncc3)cc2)[C@H]1C(=O)NO | -5.29% | –
C=C[C@@]1(C)C=C2C(=O)C(O)=C3[C@](C)(C(=O)O)CC[C@@H]4C[C@]34[C@]2(O)C(=O)C1 | – | 10.1 µM (active)
CC(NCCCc1cccc(C(F)(F)F)c1)c1cccc2ccccc12 (stereo unspecified) | -12.3% [at 17.3 µM] | –
CN(C)CCN(Cc1ccc(-c2ccc(CNCCc3ccccc3)cc2)cc1)C(=O)CCC1CCCC1 | – | 4.11 µM (active)
C[C@H](/C=C/[C@H](C)C(C)(C)O)[C@H]1CC[C@H]2/C(=C/C=C3C[C@@H](O)C[C@H](O)C3)CCC[C@]12C | – | 8.2 µM (active)
O=C(O)c1cc2ccccc2c(Cc2c(O)c(C(=O)O)cc3ccccc23)c1O | -0.0258% | –
C/C=C/C=C/c1cc2c(C=O)c(O)c(CC=C(C)C)cc2o1 | -11.6% | –
C/C(=C(\CCOC(=O)c1ccccc1)SS/C(CCOC(=O)c1ccccc1)=C(/C)N(C=O)Cc1cnc(C)nc1N)N(C=O)Cc1cnc(C)nc1N | -1.98% | –
NCCCC[C@H](NC(=O)[C@@H]1CCCN1C(=O)[C@@H]1CSSC[C@H](N)C(=O)N[C@@H](Cc2ccccc2)C(=O)N[C@@H](Cc2ccccc2)C(=O)N[C@@H](CCC(N)=O)C(=O)N[C@@H](CC(N)=O)C(=O)N1)C(=O)NCC(N)=O | -5.26% | –
CC[C@H](C)CCCCC(=O)N[C@@H](CCN)C(=O)N[C@H](C(=O)N[C@@H](CCN)C(=O)N[C@H]1CCNC(=O)[C@H]([C@@H](C)O)NC(=O)[C@H](CCN)NC(=O)[C@H](CCN)NC(=O)[C@H](CC(C)C)NC(=O)[C@@H](CC(C)C)NC(=O)[C@H](CCN)NC1=O)[C@@H](C)O (X2-[Dab]T[Dab][Dab][Dab][dL]L[Dab][Dab]T; lactam 4-C) | 14.9% | –
